Source: PubChem
Most compounds without a hit are left out; they make up all but 11% or so of the library.
L3MBTL1 block: qHTS Assay for the Inhibitors of L3MBTL1; Lethal(3)malignant brain tumor-like protein 1 (Homo sapiens), Q9Y468; AlphaScreen L3MBTL1–H3K9me1 peptide binding; Potency, µM (titrated, usually from 57.1 µM), without a hit: at the top dose activity, negative = inhibition, most hits filed as inhibitors; 230,000 compounds, 0.66% hits; AID 485360, 2010; also: potency is read from the fitted curve at half-maximal effect; % is scaled to controls: 0 for no effect and ±100 for the full control effect; nearly all actives have a fitted effect of over 60% in size
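L3MBTL1 (50 nM) pre-complexed 30 min with biotinylated H3(1-15)K9me1 peptide (75 nM), then compounds added for 30 min at room temperature; AlphaScreen streptavidin donor/nickel chelate acceptor beads (10 ug/mL final) read after 30 min dark incubation.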
JMJD2A Tudor inh: qHTS Assay for Inhibitors of JMJD2A-Tudor Domain; Lysine-specific demethylase 4A (Homo sapiens), O75164; AlphaScreen JMJD2A-Tudor / H3K4me3 peptide binding; Potency, µM (titrated, usually from 114 µM), without a hit: top-dose activity change, negative = inhibition, most hits filed as inhibitors; 390,000 compounds, 4.4% hits; AID 504339, 2011; also: potency is read from the fitted curve at half-maximal effect; % is scaled to controls: 0 for no effect and ±100 for the full control effect; nearly all actives have a fitted effect of over 50% in size
Target sequence (O75164 whole entry, looked up, the tested form may be a part): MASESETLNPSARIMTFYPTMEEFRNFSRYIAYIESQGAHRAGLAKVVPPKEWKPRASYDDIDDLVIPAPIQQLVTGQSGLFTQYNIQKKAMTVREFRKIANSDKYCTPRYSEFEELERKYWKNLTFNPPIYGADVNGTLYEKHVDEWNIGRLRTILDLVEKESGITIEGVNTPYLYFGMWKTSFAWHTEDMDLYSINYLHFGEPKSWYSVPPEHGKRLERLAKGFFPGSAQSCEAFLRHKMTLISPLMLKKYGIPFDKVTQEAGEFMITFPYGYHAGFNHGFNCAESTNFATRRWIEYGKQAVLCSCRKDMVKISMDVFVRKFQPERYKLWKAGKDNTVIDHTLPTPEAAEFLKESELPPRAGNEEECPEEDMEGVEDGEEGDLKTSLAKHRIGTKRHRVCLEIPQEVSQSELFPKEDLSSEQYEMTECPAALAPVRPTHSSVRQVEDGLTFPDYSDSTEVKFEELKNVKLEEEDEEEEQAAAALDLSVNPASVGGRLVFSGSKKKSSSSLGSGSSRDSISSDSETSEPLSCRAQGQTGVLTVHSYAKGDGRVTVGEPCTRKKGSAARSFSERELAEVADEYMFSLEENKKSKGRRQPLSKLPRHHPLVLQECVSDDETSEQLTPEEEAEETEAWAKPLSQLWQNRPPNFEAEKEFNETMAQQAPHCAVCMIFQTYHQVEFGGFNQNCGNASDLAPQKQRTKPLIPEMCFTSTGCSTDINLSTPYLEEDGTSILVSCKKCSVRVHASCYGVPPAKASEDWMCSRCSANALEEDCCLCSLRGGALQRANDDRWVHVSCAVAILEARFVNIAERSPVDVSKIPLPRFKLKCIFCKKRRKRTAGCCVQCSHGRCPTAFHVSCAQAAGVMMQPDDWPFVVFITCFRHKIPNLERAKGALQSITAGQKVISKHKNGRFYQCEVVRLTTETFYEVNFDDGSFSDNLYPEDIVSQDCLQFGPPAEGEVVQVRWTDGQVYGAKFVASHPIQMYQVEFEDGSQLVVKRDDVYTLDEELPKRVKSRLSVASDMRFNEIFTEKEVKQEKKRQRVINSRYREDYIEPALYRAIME
BAZ2B inh: qHTS Assay for Inhibitors of BAZ2B | Bromodomain adjacent to zinc finger domain protein 2B (Homo sapiens), Q9UIF8 | AlphaScreen BAZ2B-H3K14Ac peptide displacement | Potency, µM (highest dose often 114 µM), without a hit: top-dose activity change, negative = inhibition, usual class: inhibitors | 360,000 compounds, 4.4% hits; also: potency is read from the fitted curve at half-maximal effect; % is scaled to controls: 0 for no effect and ±100 for the full control effect; nearly all actives have a fitted effect of over 60% in size
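AlphaScreen displacement: compounds (up to 110uM) incubated 30 min at room temperature with a preformed 50 nM BAZ2B/50 nM biotinylated H3K14Ac peptide complex in PBS pH 7.4 with Tween-20. Donor and acceptor beads at 10 ug/mL final added, 20 min light-protected before reading.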
HP1b binding inh: HTS for Inhibitors of HP1-beta Chromodomain Interactions with Methylated Histone Tails | AID 540317, 2011 | 390,000 compounds, 0.56% hits | AlphaScreen HP1-beta / biotin-H3K9me3 peptide binding | Potency, µM (highest dose often 114 µM), for inactives: at the top dose activity change, negative = inhibition, most hits filed as inhibitors; also: potency is read from the fitted curve at half-maximal effect; nearly all actives have a fitted effect of over 70% in size
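AlphaScreen: HP1-beta (50 nM) preformed 30 min with biotin-H3(1-18)K9me3 peptide (50 nM) in PBS pH 7.4, 0.01% Tween-20. Compound added for 30 min at RT, then streptavidin donor/nickel chelate acceptor beads (10 ug/mL) for 30 min.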
PI5P4K alpha inh: qHTS for Inhibitors of phosphatidylinositol 5-phosphate 4-kinase (PI5P4K); Phosphatidylinositol 5-phosphate 4-kinase type-2 alpha (Homo sapiens), P48426; PI5P4Kalpha enzyme, ADP-Glo luminescence, 60 min; active compounds read low; max response, %; 330,000 compounds, 1.2% hits; AID 652105, 2013; active = max response of -50% or lower; inconclusive = between -30% and -50%; inactive = -30% or higher; also: value at the top dose of about 77 µM; % is scaled to controls: 0 for no effect and ±100 for the full control effect
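Reactions run in 0.038 M HEPES pH 7.4, 0.28 mM EGTA, 0.1% CHAPS and 5% DMSO, with PI5P4Kalpha, substrate, compound and 5 microM ATP final, one hour at room temperature. Readout is ADP-Glo luminescence.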
G9a inh: qHTS Assay for Inhibitors of Histone Lysine Methyltransferase G9a. Histone-lysine N-methyltransferase EHMT2 (Homo sapiens), Q96KQ7. G9a H3K9 monomethylation, AlphaScreen, 2 h. Potency, µM (titrated, usually from 102 µM), inactives show top-dose activity, negative = inhibition, usual class: inhibitors. 350,000 compounds, 8.8% hits. AID 504332, 2011; also: potency is read from the fitted curve at half-maximal effect; % is scaled to controls: 0 for no effect and ±100 for the full control effect; nearly all actives have a fitted effect of over 75% in size
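Signal arises when biotinylated H3K9 peptide, once monomethylated, bridges streptavidin donor and antibody-captured acceptor beads. Enzyme at 20 nM was preincubated 15 min with test compounds; peptide 500 nM and SAM 20 uM then reacted for 2 h.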
Numbers without * were called inactive; ? = inconclusive; / = no result shown; ! = not active in a repeat; [ ] = dose if it differs, or a comment. Unless noted, calls follow the shape of the dose curve; as a rule, active = well fitted inhibition curve with a large enough effect; inconclusive = small, poorly fitted or top-dose-only effect; inactive = no such curve, though single readings can be large or run the other way.

SMILES	L3MBTL1 block	JMJD2A Tudor inh	BAZ2B inh	HP1b binding inh	PI5P4K alpha inh	G9a inh
Nc1nc(SCc2ccccc2)c2[nH]cnc2n1	/	-18.1%	3.2%	26.0%	-5.7	4.7%
Cc1cc2nc(-c3ccc(SCC(=O)N4CCN(C(=O)c5ccco5)CC4)nc3)[nH]c2cc1C	31.6µM*	?	-2.4%	-5.1%	/	?
OC(CON=C1c2ccccc2-c2ccccc21)CN1CCNCC1 (centres undefined)	/	3.55µM*	20µM*	?	-1.3	50.1µM*
CCN(CC)S(=O)(=O)c1cccc(-c2n[nH]c(=S)n2CC(C)C)c1	/	10µM*	4.9%	8.2%	-9.6	3.16µM*
CCNc1nc(C#N)nc2c1ncn2-c1cccc(Cl)c1	/	-0.7%	/	/	/	/
ONC(=NCc1ccccc1)c1ccccc1	/	-5.6%	/	33.2%	15.3	/
CC(=O)OCc1nc2ccccc2s1	4.2%	1.4%	4.4%	8.7%	/	72.9%[59 µM]
CCn1c(C(=O)N2CCCC(C(=O)N3CCN(c4cc(C)ccc4C)CC3)C2)cc2sccc21 (centres undefined)	/	?	?	-2.7%	/	-34.6%[59 µM]
CCN(CC)c1cc(C)c2cc(NC(=O)c3ccc(Br)o3)ccc2n1	-17.2%	?	?	-25.7%	/	56.2µM*
COc1ccc(NC(=O)Cn2c(C)cc3ccccc3c2=O)c(OC)c1	/	-16.0%	-1.0%	10.6%	/	6.3%[59 µM]
C=CCn1c(SCC(=O)Nc2ccc(C(=O)O)cc2)nc2sc(C)c(C)c2c1=O	-4.2%	-7.0%	6.3%	33.2%	-60.0*	2.9%[59 µM]
COC(=O)C(=O)/C=C(\O)c1ccc(C)cc1	0.6%	79.4µM*	?	10.8%	2.5	2µM*
Cc1ccccc1N=Nc1c(O)n(C)c2ccccc12	/	-32.6%	-13.5%	25.7%	5.5	7.94µM*
COc1cc(-c2n[nH]c(=S)n2-c2ccc(C)cc2)cc(OC)c1OC	-21.9%	5.01µM*	50.1µM*	-6.7%	-9.8	/
Nc1ncnc2c1ncn2[C@H]1O[C@@H](CSCC[C@@H](N)C(=O)O)[C@H](O)[C@@H]1O	/	/	/	/	/	20.5%[59 µM]
O=c1[nH][nH]c(=O)c2c(NS(=O)(=O)c3ccccc3)cccc12	4.2%	44.7µM*	-2.2%	-18.3%	-2.3	-5.6%[59 µM]
COc1ccc(CN(Cc2ccccc2)C(C)=O)cc1COc1ccc(NC(C)=O)cc1	/	-17.7%	/	35.7%	/	/
COc1cc(/C=N/Nc2nncn2/N=C/c2ccc(O)c(OC)c2)ccc1O	-9.9%	-22.2%	-9.2%	33.2%	-22.6	-14.7%
COCCNCC#CCOc1ccc(OC)cc1	/	7.94µM*	50.1µM*	?	/	?
COc1ccccc1OCC(=O)Nc1cc(NC(=O)COc2ccccc2OC)cc(C(=O)O)c1	-3.9%	-23.8%	-10.4%	12.6%	-4.6	3.9%
COc1ccc(NCc2cc3cc4c(cc3n(CC(=O)Nc3ccc(F)cc3F)c2=O)OCO4)cc1	/	-18.3%	-39.0%	28.0%	/	?
CNc1ncnc(Sc2nc(N)nc3nc[nH]c23)c1[N+](=O)[O-]	/	31.6µM*	/	27.7%	-22.6	/
CC1CCC(N2CC(=O)N(C3CCCC3)C(c3ccc(Cl)cc3)C2=O)CC1 (centres undefined)	/	-7.6%	-0.7%	-3.8%	/	0.5%[59 µM]
C[C@]12CCC(=O)C=C1[C@@H]1C[C@H]1[C@H]1[C@@H]3[C@@H]4C[C@H]4[C@@]4(CCC(=O)O4)[C@@]3(C)CC[C@@H]12	/	/	/	/	/	-0.8%[59 µM]
COc1ccc2nc3cc(Cl)ccc3c(C#N)c2c1	-9.6%	-13.8%	-14.0%	-7.3%	4.0	50.1µM*
SMILES	L3MBTL1 block	JMJD2A Tudor inh	BAZ2B inh	HP1b binding inh	PI5P4K alpha inh	G9a inh
O=c1cc(O)c2c(=O)n(C3CCCCC3)c3ccccc3c2o1	-6.2%	-30.6%	?	30.0%	/	?
CNC(=O)c1[nH]cnc1C(=O)N[C@@H](C)C(=O)OCc1ccccc1	/	-33.1%	50.1µM*	65.1%	-4.3	-9.1%[12.7 µM]
Cc1ccc(N2CC(NC(=O)C3CCCCC3)CC2=O)cc1 (centres undefined)	/	0.6%	-2.8%	18.6%	/	7.3%[59 µM]
Cc1cccc(C)c1NC(=S)NCCc1ccc(O)c(O)c1	-9.3%	-21.9%	-24.8%	-7.3%	6.0	25.1µM*
Clc1ccc(-n2nnc(-c3nccs3)n2)cc1Cl	13.1%	15.8µM*	-14.4%	-1.5%	-25.2	3.16µM*
CCOc1ccc(S(=O)(=O)NCCC(=O)NC2CCN(Cc3ccccc3)CC2)cc1	-1.1%	-10.3%	9.1%	17.9%	-1.1	16.0%[2.33 µM]
CCCCNC(=O)CCn1c(=O)c2ccccc2n(Cc2ccccc2C#N)c1=O	/	6.1%	0.7%	31.1%	/	5.9%[59 µM]
CC1=CC(c2ccccc2)n2nc(N3C(=O)c4ccccc4C3=O)nc2N1 (centres undefined)	-7.5%	-29.9%	-37.2%	29.5%	/	-2.3%[12.7 µM]
CC(=O)Nc1ccc(SCC(=O)c2cc(C)n(-c3ccccc3F)c2C)cc1	-4.5%	?	44.7µM*	-29.9%	0.3	?
COc1cc(Cl)c(C)cc1NC(=O)CSc1ncc(S(=O)(=O)c2ccc(C(C)(C)C)cc2)c(=O)[nH]1	/	89.1µM*	25.1µM*	-21.4%	/	-48.9%[59 µM]
O=C(CNc1ccc2ccccc2c1)N/N=C/c1ccc([N+](=O)[O-])o1	2.8%	-19.4%	-30.5%	5.0%	11.5	2.51µM*
Cc1ccc(C(=O)n2nnc3ccccc32)cc1[N+](=O)[O-]	16.3%	-2.8%[57.1 µM]	2.8%	47.1%	-9.5	?
FC(F)(Cl)c1nnc2ccc(Sc3ccccn3)nn12	8.1%	-0.7%	-19.6%	41.3%	5.0	25.1µM*
N#Cc1c(N)n(-c2ccccc2)c(=O)c2cc([N+](=O)[O-])ccc12	10.8%	-5.8%	3.8%	-35.3%	8.5	/
Cc1cc(C(=O)CSc2nc3ccccc3[nH]2)c(C)n1C	-15.1%	56.2µM*	?	?	-5.6	?
COc1ccc(C=C2SC(=S)NC2=O)cc1	/	-18.5%	/	7.1%	-86.4*	/
CCN(CCNC(=O)C1CCCN(Cc2nc(-c3ccc(OC)cc3)oc2C)C1)c1ccccc1 (centres undefined)	?	31.6µM*	11.2µM*	-42.0%	/	-32.5%[12.7 µM]
CCOc1ccc2nc(N3C(=O)/C(=C/c4ccccc4)NC3=S)sc2c1	4.2%	-1.4%	3.1%	21.4%	-54.1*	-14.8%
COc1ccccc1C(=O)NCCSCc1c(F)cccc1Cl	-1.9%	6.1%	8.4%	38.6%	7.3	70.8µM*
